From PubChem BioAssay AID488969 (Vanderbilt High Throughput Screening Facility, 2010)
Over roughly 110,000 compounds, “z-score” has its median near -0.1; the highest 2% begin near 2. The sample as a whole holds a higher share of the highest values than the screen did. Active and inactive are the calls of the source.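 How the source made its calls: active means z-score in the third read window above 3 or below -3; inactive means the rest.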

The molecules below were run against Metabotropic glutamate receptor 8 (Rattus norvegicus) (UniProt P70579) (assay: mGluR8 Gi/Go-coupled signaling modulation – cell-based, rat, thallium flux, HTS, primary screen (AID 488969)). Conditions: HEK293 rat mGluR8, GIRK (G protein-gated inwardly rectifying potassium channel) thallium flux, FluoZin2; at 10 µM; stronger effect = higher value; submaximal glutamate (EC20) added with thallium.
Sequence of Metabotropic glutamate receptor 8 (Rattus norvegicus) (P70579 whole entry, looked up): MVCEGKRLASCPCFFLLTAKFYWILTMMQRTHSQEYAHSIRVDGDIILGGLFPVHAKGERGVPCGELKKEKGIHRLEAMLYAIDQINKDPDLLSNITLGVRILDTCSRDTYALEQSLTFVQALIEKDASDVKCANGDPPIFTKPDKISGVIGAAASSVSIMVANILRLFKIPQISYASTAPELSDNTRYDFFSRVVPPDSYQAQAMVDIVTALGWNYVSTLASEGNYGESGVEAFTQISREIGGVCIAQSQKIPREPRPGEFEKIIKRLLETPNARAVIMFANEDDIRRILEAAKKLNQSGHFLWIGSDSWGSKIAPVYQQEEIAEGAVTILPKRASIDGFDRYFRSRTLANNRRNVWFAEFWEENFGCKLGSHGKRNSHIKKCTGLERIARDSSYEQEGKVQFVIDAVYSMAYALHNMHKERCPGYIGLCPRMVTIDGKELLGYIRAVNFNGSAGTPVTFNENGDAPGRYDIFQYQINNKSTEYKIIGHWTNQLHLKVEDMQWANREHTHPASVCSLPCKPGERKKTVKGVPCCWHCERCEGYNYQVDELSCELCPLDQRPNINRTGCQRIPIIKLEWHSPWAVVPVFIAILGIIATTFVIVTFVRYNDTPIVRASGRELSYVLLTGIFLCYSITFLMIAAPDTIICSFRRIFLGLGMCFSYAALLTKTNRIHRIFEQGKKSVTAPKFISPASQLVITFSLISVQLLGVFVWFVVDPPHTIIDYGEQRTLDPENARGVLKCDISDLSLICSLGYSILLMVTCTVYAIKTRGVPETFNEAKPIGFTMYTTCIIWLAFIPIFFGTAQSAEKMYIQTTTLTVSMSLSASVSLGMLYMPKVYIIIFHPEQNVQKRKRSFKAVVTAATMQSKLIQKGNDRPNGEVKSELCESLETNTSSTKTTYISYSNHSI

Row | SMILES | z-score
1 | COc1ccc(C(=O)NC(=S)N2CC(C)OC(C)C2)cc1 (stereo unspecified) | 0.0339
2 | Cc1ccc(C(=O)N/N=c2\sc3ccccc3n2C)cc1 | 0.37
3 | C=CCn1c(SCC(=O)NCCC2=CCCCC2)nc2ccc(Cl)cc2c1=O | -0.151
4 | O=C(CNS(=O)(=O)c1ccccc1)N1CCN(c2ccccc2)CC1 | -0.0656
5 | COCCn1c(C)cc(C(=O)CN2C(=O)NC3(CCCCCCC3)C2=O)c1C | 0.319
6 | O=C(Nc1ccc2c(c1)OCO2)N1CCN(C/C=C/c2ccccc2)CC1 | -0.663
7 | CC1CCCN(C(=O)CSCC(=O)Nc2nc(-c3cccs3)cs2)C1 (stereo unspecified) | 0.503
8 | CCOC(=O)c1ccc(NC(=O)CN2C(=O)C(C)SC(C)C2=O)cc1 (stereo unspecified) | -0.088
9 | CSC1=N/C(=C\c2ccc(C)cc2)C(=O)S1 | -0.344
10 | O=C(N/N=C/c1ccc(Cl)cc1)Nc1ccccc1 | -0.0155
11 | O=C(NCc1ccc2c(c1)OCO2)C1CC(c2ccccc2O)=NO1 (stereo unspecified) | 0.36
12 | COCCn1c(=S)[nH]c2cc(C(=O)N3CCC(C(N)=O)(N4CCCCC4)CC3)ccc2c1=O | -0.286
13 | O=C1NC(=Nc2cccc(Cl)c2)SC1Cc1cccc(Cl)c1Cl (stereo unspecified) | -0.324
14 | CC(=O)C1=C(C)NC(SCc2cccc3ccccc23)=C(C#N)C1c1ccco1 (stereo unspecified) | 0.063
15 | C(/C=C/C=C/Nc1ccccc1)=Nc1ccccc1 | 16.2 (active)
16 | CCCN1CCN(C(=S)Nc2ccccc2C(F)(F)F)CC1 | 2.17
17 | COc1ccc(OCCn2nnc(-c3ccc(Cl)cc3)n2)cc1 | 0.195
18 | O=C(OCC1COc2ccccc2O1)c1c(F)cccc1F (stereo unspecified) | 0.396
19 | Cc1ccc2nc(SC(C(=O)Nc3ccc(F)cc3)c3ccccc3)[nH]c2c1 (stereo unspecified) | -0.117
20 | O=C(CCCOc1ccc(Cl)cc1Cl)Nc1cccnc1 | -0.0915
21 | COc1cc(C)c(Br)cc1S(=O)(=O)N1CCCC1 | 0.188
22 | CC(=O)c1cccc(S(=O)(=O)NCC2CCCCC2)c1 | 0.0227
23 | O=C(NNC(=O)c1sccc1-n1cccc1)c1ccc(Cl)cc1 | 3.06 (active)
24 | C/C(=N\NC(=S)NCc1ccccc1)c1ccc2ccccc2c1 | 2.12

Row | SMILES | z-score
25 | CCC1CCCCN1CCCn1c(=S)[nH]c2ccccc2c1=O (stereo unspecified) | 7.04 (active)
26 | CC1=C(C(=O)OCc2ccccc2)C(c2cccnc2)n2nnnc2N1 (stereo unspecified) | 0.152
27 | CCOC(=O)c1ccc(CNCc2ccc(C)cc2)cc1 | 0.302
28 | CCCOC(=O)NC(CC)COC(=O)Nc1cc(C)ccc1C (stereo unspecified) | -0.0367
29 | C=CCn1c(SCC(=O)c2ccc(Cl)s2)nc2ccccc2c1=O | -0.205
30 | O=C(CCCOc1ccccc1)Nc1nccs1 | -1.29
31 | Cn1c(C(=O)NCCN2CCCCCC2)cc2c(=O)n(C)c3ccccc3c21 | 1.86
32 | COc1cccc(C(=O)NC(=S)Nc2ccc3c4c(cccc24)CC3)c1 | 2.83
33 | Cc1c(Cl)cccc1NC(=O)CNc1cccc(S(=O)(=O)N(C)C)c1 | -0.138
34 | O=C(COC(=O)CCC1CCCC1)Nc1ccc(Cl)cc1F | -0.306
35 | CC(C)OC(=O)c1c(N)n(CCCN2CCOCC2)c2nc3ccccc3nc12 | -0.444
36 | CCCn1nnc(NC(=O)COc2ccc(CC)cc2)n1 | -0.0151
37 | CCOc1ccc2cc(S(=O)(=O)n3ccnc3C)ccc2c1 | 0.917
38 | CCOC(=O)C1=NNC(C(=O)c2ccc(C)cc2)C1c1ccc(C)cc1 (stereo unspecified) | -0.512
39 | S=C(Nc1ccc(Cl)cc1Cl)Nc1ccccc1Oc1ccccc1 | 4.54 (active)
40 | COc1cccc(NC(=S)N/N=C2/CCCCc3ccccc32)c1 | 8.28 (active)
41 | NC(=S)N/N=C/c1ccccc1 | 0.103
42 | Cc1ccc(C(=O)NC2(C(F)(F)F)N=C3SCCN3C2=O)cc1 (stereo unspecified) | 2.91
43 | CCC(=O)N1CCN(c2ccccc2NC(=O)COc2ccccc2Cl)CC1 | -1.24
44 | N=c1nc(-c2ccccc2)ccn1O | 2.64
45 | Cc1noc(C)c1S(=O)(=O)N1CCN(c2ccccc2)CC1 | -0.073
46 | Cc1ccc(C)c(Cn2nnc3c(=O)[nH]c(C4CCCN(C(=O)C5CCCCC5)C4)nc32)c1 (stereo unspecified) | -0.651
47 | CC(=O)c1ccc(NC(=O)CSc2ccc(-c3ccc4c(c3)OCO4)nn2)cc1 | -0.125
48 | CCOC(=O)c1ccc(NC(=S)NC2CCCC2)cc1 | 2.61

Row | SMILES | z-score
49 | CCN(C(=O)CSc1cc(-c2ccccc2)c2ccc(OC)cc2n1)C1CCS(=O)(=O)C1 (stereo unspecified) | -0.108
50 | CCOC(=O)C1=NN(C(C)=O)C2(CC(=O)N(c3cccc(C)c3)C2=O)C1 (stereo unspecified) | -0.0266
51 | O=C(C[n+]1ccc2ccccc2c1)Nc1cc(C(F)(F)F)ccc1Cl | -0.746
52 | CS(=O)(=O)N1N=C(c2ccc3nccnc3c2)CC1c1ccccc1 (stereo unspecified) | -0.111
53 | O=S(=O)(Cc1ccccc1)N1CCCC(c2nc(-c3ccc(F)cc3)no2)C1 (stereo unspecified) | -0.449
54 | CCc1ccc(-c2cc(C(=O)NN3CCOCC3)c3ccccc3n2)cc1 | -0.195
55 | O=C(O)CCn1c(SCc2ccccc2)nc2ccccc21 | -0.0963
56 | CCOC(=O)C1CCC(CNCc2ccc(Cl)cc2)CC1 (stereo unspecified) | -1.85
57 | Cc1ccc(S(=O)(=O)c2ccc(C)cc2)cc1 | -0.487
58 | CCN(CC)c1ncnc2c1cnn2C | -0.228
59 | Cc1ccc(S(=O)(=O)CC(=O)c2ccc(C)c([N+](=O)[O-])c2)cc1 | -0.799
60 | COC(=O)CSc1n[nH]c(-c2cccnc2)n1 | 2.21
61 | O=C(NC1CCCCC1)C(c1ccc(O)cc1)N(CC1CCCO1)C(=O)C1COc2ccccc2O1 (stereo unspecified) | 0.338
62 | COc1ccc(C(=O)NC(=S)N2CCCCC2)cc1 | 3.44 (active)
63 | CS(=O)(=O)N1CCC(C(=O)Nc2ccc3c(c2)OCCO3)CC1 | 0.0973
64 | NC(=O)N/N=C\c1cc(Br)ccc1O | -0.265
65 | CC(=O)c1cccc(NC(=O)C2CCCN2S(=O)(=O)c2cccc3cccnc23)c1 (stereo unspecified) | 4.14 (active)
66 | CN1CCN(CCNC(=O)c2cc3c(=O)n(C)c4ccccc4c3n2C)CC1 | 0.327
67 | Cc1cc(NC(=S)NC(=O)c2ccccc2)ccc1-c1cc2ccccc2oc1=O | -0.165
68 | CCCCOC(=O)c1ccc(NC(=O)c2ccccc2OC)cc1 | -0.0471
69 | CCN(CC)c1ccc2cc(C(C)=O)c(=O)oc2c1 | -2.23
70 | Cc1nnc(N(Cc2ccccc2)C(=O)c2cnccn2)s1 | 0.0216
71 | CCOC(=O)c1c(-c2ccc(C)o2)csc1NC(=O)CSc1nnc(C)s1 | -1.11
